# High-throughput results deposited in PubChem by National Center for Advancing Translational Sciences (NCATS).
# Only some compounds are listed: those with a hit (about 5.5% of all), similar ones and a draw of the others.
# Coupling enz – coupling enzyme interference in Giardia aldolase counter-screen; coupling enzyme system counterscreen, AmpLite Red fluorescence; activity change, negative = inhibition, % at 58.2 µM, hits read low; hit rate 0.67% among 290,000; AID 2472; in the data active = activity change below about -30%
#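 Counterscreen of the coupled detection system alone, without aldolase: glyceraldehyde-3-phosphate coupling enzymes plus AmpLite Red readout. Compounds at 57.5 uM final, 10 min RT preincubation, 20 min RT reaction, fluorescence 525/598 nm.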
# Sfp inh – blocks B. subtilis Sfp PPTase activity | Potency, µM, usual class: inhibitors | Biochemical Sfp PPTase activity, qHTS | hit rate 3.5% among 310,000;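 also: the enzyme is Sfp with the accession as filed and its product quenches rhodamine fluorescence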
#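 Fluorescence-quenching assay with 15 nM Sfp, 5 uM rhodamine-CoA and 12.5 uM BHQ-2-labelled ybbR peptide in pH 7.6 Hepes/MgCl2 buffer. Enzyme was pre-incubated with compound for 15 min at room temperature. Rate was taken from the 30-min fluorescence change (525/598 nm).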
# ELG1 DNA repair – inhibitors of ELG1-dependent DNA repair in HEK293T cells; HEK293T ELG1-luciferase reporter, luminescence, 16 h; DNA damage induced by 5-fluorouridine; hit rate 2.3% among 330,000; Potency, µM (doses to about 46.1 µM), hits mostly inhibitors; also: nearly all actives have a fitted effect of over 55% in size
#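 DMSO vehicle served as the neutral condition. Each well held 2,000 cells given 5-fluorouridine plus compound; after 16 hr at 37 °C/5% CO2, ONE-Glo was added and luciferase measured 30 min later.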
# Giardia kill – Giardia lamblia killing | Giardia lamblia trophozoite viability | activity change, % at 7.66 µM, hits read low | hit rate 0.15% among 340,000 | AID 540267; in the data active = activity change below about -80%; inconclusive = between about -30% and that limit;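 also: parasites exposed to compound for two days anaerobically before the ATP read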
#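 Giardia trophozoites, 100 cells per well, were exposed to compounds for 48 hrs at 37 deg C under anaerobic conditions; viability was then read as ATP content by bioluminescence after 15-30 min at room temperature.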
# Hits are given with their value; 0 = inactive; ? = inconclusive; - = no result given; ! = not active in a repeat. Unless noted, calls follow the shape of the dose curve; as a rule, active = well fitted curve in the direction sought with a large enough effect; inconclusive = small, poorly fitted or top-dose-only effect, or another doubt; inactive = no such curve, though single readings can be large; an effect the other way counts as inactive or inconclusive.
SMILES,Coupling enz,Sfp inh,ELG1 DNA repair,Giardia kill
CCCCCOC(=O)C1=C(C)NC(=O)NC1c1ccc(OC)cc1 (stereo not given),0,0,0,0
CC(=O)c1cccc(NC(=O)CCc2nc3sc4c(c3c(=O)[nH]2)CCCC4)c1,-,-,?,0
CC(=O)C(=O)O,0,0,-,-
O=C(O)CNS(=O)(=O)Cc1ccccc1,0,0,0,0
CCC[C@@H]1C[C@@H](C(=O)N[C@@H]([C@H]2O[C@H](SC)[C@H](O)[C@@H](O)[C@H]2O)[C@@H](C)O)N(C)C1,0,0,-,-
CCOC(=O)c1c(N)sc(=S)c2c1CCC2,0,32µM,0,0
COc1ccc(-n2cccc2C=O)cc1,0,0,0,0
c1cncc(CNc2ncncc2-c2ccoc2)c1,0,79µM,-,-
CCOC(=O)C(=CNc1ccc(C(F)(F)F)cc1Cl)C(=O)OCC,0,0,0,0
Cc1cc(C)c(NC(=O)/C(=C/c2ccco2)c2ccccc2)c(C)c1,0,35µM,0,0
COc1ccc(-n2c(=O)c(-c3cccc(F)c3)nc3cncnc32)cc1,0,0,-,-
O=C(Oc1ccc(=O)n(-c2ccccc2)n1)c1ccc(Cl)cc1,0,89µM,?,0
CCCCCCC(=O)Nc1c(O)c2ccccc2[nH]c1=O,0,50µM,?,0
Cc1ccc2c(c1)C(c1ccccc1)C(=O)O2 (stereo not given),0,50.1µM,0,0
Cc1cc(C)cc(NC(=O)CSc2ccc(-c3ccco3)nn2)c1,0,22µM,0,0
COC(=O)c1c(NC(=O)c2ccco2)sc2c1CC(C)(C)NC2(C)C,-,0,9.2µM,0
CCN(CC(=O)NCc1cccs1)C(=O)/C=C/c1cc(Br)ccc1OC(F)F,-,-,?,0
O=C(Nc1ccc(C(=O)O)cc1)/C(=C\c1ccco1)NC(=O)c1ccco1,0,0,0,0
COc1ccc(/C=C2/SC(=S)N(CCCC(=O)Nc3cccc(O)c3)C2=O)cc1,0,0,0,0
Cc1[nH][nH]c(=O)c1C(c1ccc(-c2cccc(Cl)c2)o1)c1c(C)[nH][nH]c1=O,-48,45µM,?,0
O=C(N/N=C/c1cc(Br)ccc1O)c1ccncc1,0,0,?,0
CCn1c(C(=O)N2CCCC(C(=O)NCCc3ccc(C)cc3)C2)cc2sccc21 (stereo not given),0,0,18.4µM,0
CCOC(=O)c1c(NC(=O)C2=C(C)NC(=S)NC2c2ccccc2C(F)(F)F)sc(C)c1C (stereo not given),0,16µM,23µM,0
Cc1ccc(OCC(=O)O)c(-n2nc3ccccc3n2)c1,0,0,0,0
Cn1c(=O)c2c(nc(CN3CCN(c4ccc(F)cc4)CC3)n2Cc2ccccc2F)n(C)c1=O,0,0,6.5µM,0
SMILES,Coupling enz,Sfp inh,ELG1 DNA repair,Giardia kill
O=C(NNc1ccccc1F)C1CCC1,0,0,16.4µM,0
Cc1nn2c3c(cnc2c1-c1ccccc1)C(=O)CCC3,0,0,?,0
CC(C)OCCCn1c(=O)c2ccccc2n2c(CCC(=O)N3CCN(c4ccccn4)CC3)nnc12,-,0,?,0
CCOC(=O)c1c(CSC(=N)N)n(-c2ccc(Br)cc2)c2cc(Br)c(OC(C)=O)cc12,0,?,?,0
CCN(C(=O)CN1CCN(c2ccc(O)cc2)CC1)c1c(N)n(Cc2ccccc2)c(=O)[nH]c1=O,-39.2,14.1µM,0,0
Cc1cc(C)c(C#N)c(Sc2ccccc2N)n1,0,0,?,0
CCOc1ccc(-c2csc(NNC3=NCCCCC3)n2)cc1,0,10µM,?,0
Cc1cccc(NC(=S)NCCc2ccc3c(c2)OCCO3)c1C,0,0,?,0
C#CCNCCS(=O)(=O)N(Cc1ccc(Br)cc1)[C@@H](C)C(=O)O,-,-,0,0
Cc1ccc(CS(=O)(=O)Cc2ccc(C(=O)NC3CCCC3)o2)cc1,-,0,0,0
COc1cccc(OC)c1OCc1cc(C2C3CCCC=C3C(C#N)=C(N)C2(C#N)C#N)c(C)cc1C (stereo not given),0,56µM,0,0
C=CCn1c(C)cc(C(=O)CSc2nnc(-c3cccc(S(=O)(=O)N(CC)CC)c3)o2)c1C,0,0,16µM,0
Cn1c(CC(=O)Nc2ccccc2Cl)nnc1SCC(=O)NC1=NCCS1,0,0,0,0
O=C1C(=NO)CCc2ccccc21,-,-,-,0
CCOc1cc(/C=C/c2nc3cc(C)c(C)cc3s2)ccc1OCC(=O)N1CCOCC1,0,?,?,0
CCOC(=O)c1c(NC(=O)C[n+]2ccc(Cc3ccccc3)cc2)sc(C)c1C,0,25µM,?,0
CC(=O)Nc1cccc(NC(=O)CSc2ccc(-c3cccnc3)nn2)c1,0,0,0,0
O=C(Nc1cccc(C(F)(F)F)c1)/C(=C\c1ccco1)NC(=O)c1cccs1,0,0,0,0
Cc1ccc2c(C)c(C(=O)Nc3cccnc3)oc2c1,0,0,?,0
CN(C)CCOc1ccccc1C(C)(C)C,0,79.4µM,0,0
COc1cc(C(=O)NC(C)C2CC3CCC2C3)cc(OC)c1OC (stereo not given),0,0,0,0
CCn1c(SCC(=O)N2CCC(C)CC2)nc2c1c(=O)n(C)c(=O)n2C,0,0,0,0
O=C(/C=C/c1ccco1)N1CCN(S(=O)(=O)/C=C/c2ccccc2)CC1,0,17.8µM,?,0
O=C(O)C1C2C=CC(O2)C1C(=O)Nc1ccccc1C(F)(F)F (stereo not given),0,28µM,?,0
COc1ccc(CN(C)C(=O)c2ccc(COc3ccccc3)cc2)c(OC)c1,0,0,?,0
SMILES,Coupling enz,Sfp inh,ELG1 DNA repair,Giardia kill
COc1cc(/C=C/C(=O)CC(=O)/C=C/c2ccc(O)c(OC)c2)ccc1O,0,45µM!,?,0
O=S(=O)(NNc1nccc(C(F)(F)F)n1)c1cccc(Cl)c1Cl,0,35.5µM,0,0
Brc1ccc(CNc2nc3ccccc3n2CCN2CCCCC2)cc1,0,0,0,-83.4
CCCC(=O)OCCNc1cc(SCCC(=O)OC)c2nonc2c1[N+](=O)[O-],0,?,0,0
Cc1cc2oc(=O)cc(CN3CCN(C/C=C/c4ccccc4)CC3)c2cc1O,0,0,?,-
CC(C)(C)c1ccccc1NC(=O)c1ccc2c(c1)SC1=NS(=O)(=O)CCN12,0,0,21µM,0
O=S(=O)(c1ccc(F)cc1)N1CCN(c2nc(-c3ccccc3)nc3ccccc23)CC1,-,-,-,0
O=C(Nc1ccc(C(F)(F)F)cc1)c1ccc2ncsc2c1,0,79.4µM,?,0
C[C@](N)(COP(=O)(O)O)C(=O)O,0,0,-,-
COc1cc(/C=C/C(=O)Nc2cc(S(=O)(=O)N3CCOCC3)ccc2N2CCCC2)cc(OC)c1OC,0,28µM,?,0
COCCn1c(C23CC4CC(CC(C4)C2)C3)n[nH]c1=S,0,32µM,?,0
CC(=O)N1CCC(N(CCN2CCOCC2)C(=S)Nc2ccc(C)cc2)CC1,0,50µM,0,0
Cc1[nH]n(-c2ccccc2)c(=O)c1C=Nc1ccc(S(=O)(=O)N=C(N)N)cc1,0,0,?,0
